# Data: PubChem BioAssay (NCI)
# About 83,000 compounds went through this panel and 20% of them were active in at least one assay; those are over-represented in the sample as a whole.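 In brief: 96-well plates, 48 h treatment, single concentration, percent growth endpoint.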 Unmarked numbers belong to inactive results. Activity calls are given as the source filed them. Rule for the calls: active = growth percent below 10; inactive = the rest.
# Assays:
# Assay in all cases: NCI-60 one-dose screen, 48 h (100 = growth as untreated, 0 = no growth, -100 = all killed)
# Conditions in all cases: 10 µM unless noted
# [1] = tested on: HCT-15 colon
# [2] = tested on: HT29 colon
# [3] = tested on: SNB-75 CNS
# [4] = tested on: SNB-19 CNS
# [5] = tested on: U251 CNS
# [6] = tested on: PC-3 prostate
# [7] = tested on: SK-MEL-5 melanoma
# [8] = tested on: UACC-62 melanoma
# [9] = tested on: LOX IMVI melanoma
# [10] = tested on: SK-MEL-28 melanoma
# [11] = tested on: SK-MEL-2 melanoma
# [12] = tested on: EKVX NSCLC
# [13] = tested on: SN12C renal
# [14] = tested on: UO-31 renal
# [15] = tested on: TK-10 renal
# [16] = tested on: CAKI-1 renal
# [17] = tested on: A498 renal
# [18] = tested on: ACHN renal
# [19] = tested on: MOLT-4 leukemia
# [20] = tested on: CCRF-CEM leukemia
Structure (SMILES),growth [1],growth [2],growth [3],growth [4],growth [5],growth [6],growth [7],growth [8],growth [9],growth [10],growth [11],growth [12] [%],growth [13],growth [14],growth [15],growth [16],growth [17],growth [18],growth [19],growth [20]
CCCCCCCCCCCC1=NC(C)(C)CN1CCO,18%,-25.2% (active),65.2%,100%,21.8%,42.5%,58.9%,-14.3% (active),6.59% (active),68.5%,87.8%,68.7,72.6%,68.3%,92.6%,75%,95.4%,–,–,–
CC(=O)O[C@@H]1CC2C(C)(C)CCCC2(C)C2=C1C(=O)C(C(C)C)=CC2=O (stereo partly drawn),-8% (active),0.85% (active),-11.8% (active),20.9%,3.62% (active),12%,-93.3% (active),-64.4% (active),10.6%,-16.8% (active),-47.9% (active),10.8,7.47% (active),-94.1% (active),18.6%,-3.95% (active),-63.3% (active),-70.2% (active),9.69% (active),–
O=C(CCl)N1c2ccccc2Oc2ccc3ccccc3c21,-81.1% (active),-49.8% (active),22.1%,24.5%,-64.3% (active),6.63% (active),3.7% (active),-0.259% (active),-81.1% (active),53.8%,20.2%,59.1,-57.6% (active),-92.1% (active),-9.22% (active),-45.6% (active),110%,-95.9% (active),-4.23% (active),0.604% (active)
CC(C)[C@@]12C[C@@H](OC(=O)C3CO3)[C@@](C)(O1)[C@@H]1CC[C@@H](C)[C@H]1[C@@H]2OC(=O)/C=C/c1ccccc1 (stereo partly drawn),98.1%,93.9%,80.5%,94.4%,76.1%,86.2%,97.6%,77.4%,88.5%,110%,87.9%,82.3,58.6%,-3.56% (active),119%,51.7%,-31.7% (active),5.97% (active),79.9%,–
NC(=S)N1N=C(c2ccc(Cl)cc2)CC1c1cc2ccccc2[nH]c1=O (stereo not drawn),104%,95.3%,106%,101%,107%,87.5%,107%,97.7%,105%,115%,103%,109,104%,82.7%,109%,114%,89.5%,107%,72.5%,–
C=C1C[C@@]2(C)C(CC[C@]3(C)C2CC=C2C4CC(C)(C)C[C@@H](OC(=O)/C(C)=C\C)[C@]4(C(=O)O)CC[C@]23C)C(C)(C)C1=O (stereo partly drawn),-16.7% (active),-20.1% (active),52.5%,27.6%,-47.9% (active),-6.78% (active),26.4%,-12.6% (active),-65.7% (active),2.5% (active),18.8%,31.7,6.55% (active),-74.6% (active),17.2%,-7.09% (active),-17.4% (active),-83.8% (active),7.64% (active),–
CC(=O)CC(c1ccc([N+](=O)[O-])cc1)c1c(O)c2ccccc2oc1=O (stereo not drawn),110%,106%,81.7%,109%,104%,92%,91.9%,100%,101%,113%,97%,108,92.2%,76.7%,105%,94.1%,70.3%,98.1%,100%,–
C=CCN(CC#N)CC=C,116%,94.5%,96.2%,109%,100%,91%,94.9%,102%,101%,104%,117%,100,102%,92.4%,103%,107%,112%,109%,102%,–
O=S(=O)(Nc1ccc2ccccc2c1)N1CCCCC1,40.6%,40.9%,52%,90.2%,57.2%,61%,59.8%,56%,51.8%,73.6%,8.41% (active),81,81.9%,25%,86.8%,44%,27%,63.7%,64.5%,–
FC(F)(F)c1nn[nH]n1,105%,100%,102%,116%,99.5%,96.9%,103%,107%,87.2%,113%,112%,99.3,105%,99.1%,111%,97%,102%,109%,101%,–
COc1ccc2c(c1)N(Cc1ccc(Cl)cc1)CCC2N1CCCC1=O (stereo not drawn),33.5%,45.5%,27.1%,54.7%,39.1%,24%,24.7%,42.1%,30.3%,63.5%,64.4%,36.9,39.2%,8.64% (active),55.3%,40.8%,-7.14% (active),53.3%,34.5%,–
C[N+](C)(C)CC(=O)N/N=C\c1ccco1,102%,92.6%,83.2%,112%,98.7%,95.8%,101%,101%,101%,105%,111%,103,106%,82.8%,95.2%,98%,98.7%,107%,102%,–
CCOC(=O)c1cc(N)nc2ccccc12,107%,97.4%,112%,106%,103%,104%,106%,108%,96.7%,123%,99.9%,108,109%,103%,106%,102%,95%,105%,100%,–
COc1ccc2c(c1)sc1nc(-c3ccccc3)c(-c3cccc4ccccc34)n12,23%,1.35% (active),23.2%,29.8%,21.3%,24.3%,24.9%,35.5%,38.6%,52.1%,27.5%,28.7,44.7%,47.7%,37.9%,29.3%,0.895% (active),49.1%,27.1%,–
O=C1Nc2ccccc2/C1=C\c1nc(C2CCN(S(=O)(=O)c3ccc(F)cc3)CC2)n2ccccc12,90.5%,67.7%,-10.4% (active),-6.15% (active),41.3%,65.6%,75.3%,39.1%,49.2%,60.3%,17.8%,63.3,46%,68.2%,60.1%,57.8%,82.9%,55.6%,100%,–
COc1ccc2nc(C)cc(Sc3nc4ccccc4s3)c2c1,29.2%,26.2%,46.4%,62%,39.6%,52.9%,35.2%,47.3%,29.4%,62.7%,-99.6% (active),42.1,40.5%,16.7%,61.4%,-41.8% (active),40.7%,33.7%,-21.2% (active),–
Cc1cccc(/C=N/n2c(-c3ccc(Cl)cc3)nc3c(Br)cc(Br)cc3c2=O)c1,70.5%,67.9%,45.9%,62%,43%,21.4%,38.5%,35.5%,52.6%,60.7%,72.5%,52.3,47.9%,41.8%,26.8%,31.2%,99.6%,13.5%,55.4%,75.6%
